HP1b binding inh – HP1-beta chromodomain-methylated histone interaction inhibition. actives 0.56% (n = 390,000). Potency, µM (doses to about 114 µM), inactives show at the highest dose activity change, negative = inhibition, usual class: inhibitors. P83916. AID 540317. AlphaScreen HP1-beta / biotin-H3K9me3 peptide binding; note: potency is the fitted concentration of half-maximal effect; nearly all actives have a fitted effect of over 70% in size
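Compound inhibition of the preformed complex between 50 nM HP1-beta and 50 nM biotinylated H3K9me3 peptide was read by AlphaScreen. Buffer was PBS pH 7.4 with 0.01% Tween-20. Incubations ran 30 min at room temperature, with 10 ug/mL donor/acceptor beads.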
PI5P4Ka inh – blocks human PI5P4K alpha kinase activity; AID 652105; max response, %; PI5P4Kalpha enzyme, ADP-Glo luminescence, 60 min; hits give low values; P48426; actives 1.2% (n = 330,000); active = max response of -50% or lower; inconclusive = between -30% and -50%; inactive = -30% or higher; note: value at the top dose of about 77 µM; % is set by controls: 0 for no effect and ±100 for the full control effect
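qHTS, 1536-well: enzyme/substrate mix, compound by pin tool, 5 microM ATP final; RT 60 min; ADP-Glo reagents 1 (45 min) then 2 (30 min); luminescence.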
L3MBTL1 block – L3MBTL1 (human) inhibition | Q9Y468 | AlphaScreen L3MBTL1–H3K9me1 peptide binding | Potency, µM (highest dose often 57.1 µM), for inactives: at the top dose activity, negative = inhibition, actives largely listed as inhibitors | actives 0.66% (n = 230,000) | AID 485360; note: potency is the fitted concentration of half-maximal effect; % is set by controls: 0 for no effect and ±100 for the full control effect; nearly all actives have a fitted effect of over 60% in size
Target sequence (Q9Y468 whole entry, looked up): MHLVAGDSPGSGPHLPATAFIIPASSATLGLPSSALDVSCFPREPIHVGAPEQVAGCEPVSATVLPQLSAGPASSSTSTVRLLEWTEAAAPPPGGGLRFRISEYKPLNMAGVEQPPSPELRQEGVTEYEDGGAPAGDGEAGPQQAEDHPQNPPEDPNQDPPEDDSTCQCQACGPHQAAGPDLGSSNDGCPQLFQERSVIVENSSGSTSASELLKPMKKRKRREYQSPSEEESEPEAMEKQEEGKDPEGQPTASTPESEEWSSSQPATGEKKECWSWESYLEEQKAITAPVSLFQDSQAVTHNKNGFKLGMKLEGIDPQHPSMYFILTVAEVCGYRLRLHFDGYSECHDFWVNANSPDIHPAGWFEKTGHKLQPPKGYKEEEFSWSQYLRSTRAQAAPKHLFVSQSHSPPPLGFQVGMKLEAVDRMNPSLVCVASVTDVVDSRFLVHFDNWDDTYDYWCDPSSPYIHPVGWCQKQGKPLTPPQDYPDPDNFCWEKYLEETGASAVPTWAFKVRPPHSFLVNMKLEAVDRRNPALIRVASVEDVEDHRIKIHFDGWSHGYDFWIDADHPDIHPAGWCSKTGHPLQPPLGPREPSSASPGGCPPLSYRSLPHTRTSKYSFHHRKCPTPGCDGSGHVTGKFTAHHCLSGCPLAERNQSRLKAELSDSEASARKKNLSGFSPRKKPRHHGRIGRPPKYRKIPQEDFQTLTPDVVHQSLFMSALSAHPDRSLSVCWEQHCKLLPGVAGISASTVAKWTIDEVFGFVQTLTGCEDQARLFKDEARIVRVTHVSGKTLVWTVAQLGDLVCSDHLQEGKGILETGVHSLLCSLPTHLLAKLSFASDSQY
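First, the protein-peptide complex forms for 30 min at room temperature (L3MBTL1 50 nM, biotinylated H3K9me1 peptide 75 nM). Next, compounds are pin-transferred and incubated 30 min. Finally, AlphaScreen beads are added and read after 30 min.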
KDM4E inh – inhibitors of human JMJD2E histone demethylase; AID 2147; B2RXH2; JMJD2E catalytic domain, FDH-coupled NADH fluorescence (FDH is formaldehyde dehydrogenase); Potency, µM (top dose mostly 57.1 µM), without a hit: at the top dose activity change, negative = inhibition, most hits filed as inhibitors; actives 1.6% (n = 230,000); active = well fitted inhibition curve with a large enough effect, not every such curve was filed as active; inconclusive = small, poorly fitted or top-dose-only effect, or another doubt; inactive = no such curve, though single readings can be large or run the other way;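 note: potency is the fitted concentration of half-maximal effect; 0% = wells with enzyme and -100% = buffer wells without enzyme; nearly all actives have a fitted effect of over 50% in size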
BAZ2B inh – blocks human BAZ2B; Potency, µM (top dose mostly 114 µM), for the others: top-dose activity change, negative = inhibition, most hits filed as inhibitors; actives 4.4% (n = 360,000); AlphaScreen BAZ2B-H3K14Ac peptide displacement; Q9UIF8; AID 504333; note: potency is the fitted concentration of half-maximal effect; % is set by controls: 0 for no effect and ±100 for the full control effect; nearly all actives have a fitted effect of over 60% in size
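BAZ2B 50 nM plus b-H3(5-23)K14Ac 50 nM, PBS pH 7.4/0.01% Tween-20, 30 min RT; compound added (max 110 uM), 30 min RT; streptavidin donor/Ni-chelate acceptor beads 10 ug/mL final, 20 min dark; AlphaScreen read.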
JMJD2A Tudor inh – inhibitors of human JMJD2A Tudor domain; Potency, µM (doses to about 114 µM), for the others: top-dose activity change, negative = inhibition, most hits filed as inhibitors; O75164; AID 504339; AlphaScreen JMJD2A-Tudor / H3K4me3 peptide binding; actives 4.4% (n = 390,000); note: potency is the fitted concentration of half-maximal effect; % is set by controls: 0 for no effect and ±100 for the full control effect; nearly all actives have a fitted effect of over 50% in size
* marks the source's active call; other numbers are inactive results; ? = inconclusive; nt = no result given; [ ] = another dose, or the depositor's remark. Shown are actives, neighbours in structure and some others; about 5.7% of the full set was active somewhere. Unless noted, calls come from the whole dose curve; as a rule, active = well fitted inhibition curve with a large enough effect; inconclusive = small, poorly fitted or top-dose-only effect; inactive = no such curve, though single readings can be large or run the other way.

SMILES	HP1b binding inh	PI5P4Ka inh	L3MBTL1 block	KDM4E inh	BAZ2B inh	JMJD2A Tudor inh
C#CCOCCOCCOCCNc1nc(N2CCN(C(=O)[C@H](CCCCN)n3cc([C@@H](N)C(C)CC)nn3)CC2)nc(N2CCN(C(=O)[C@H](CCCCN)n3cc([C@@H](N)CO)nn3)CC2)n1 (some centres undefined)	nt	nt	?	20µM*	22µM*	nt
CC(=O)C(C(C)=O)c1c(Cl)c(O)c(O)c2c(C(=O)c3ccccc3)coc12	?	-26	-20%	16µM*	45µM*	63µM*
CCOc1cc(/C=N/O)ccc1OCc1ccc(F)cc1	?	-7	6%	6%	3%	28µM*
COc1ccccc1NC(=S)NNC(=O)c1cc(C)n(C)n1	35%	1	nt	18µM*	8%	-16%
COc1ccc(OC)c(Nc2c3ccccc3nc3ccccc23)c1	?	4	nt	nt	50µM*	22µM*
CSC(N)=NCCCC(N)C(=O)O (centres undefined)	nt	nt	nt	2%	nt	nt
Cn1cccc1CNC1CCCCC1	7%	nt	nt	-2%	-32%	-15%
COc1cccc(N2CCN(c3ccc4nnc(CCC(=O)O)n4n3)CC2)c1	30%	nt	nt	nt	nt	-8%
O=C(CCc1cn(Cc2ccc(F)cc2)c2ccccc12)NCCc1ccc(Cl)cc1	39%	nt	nt	nt	-15%	-4%
Cc1nc2ccccc2n1CC(=O)N/N=C\c1ccccn1	33%	6	18%	0%	50µM*	?
CNC(=O)C1(C(F)(F)F)CC(CCCO)CCCO1 (centres undefined)	17%	nt	nt	nt	nt	-12%
COc1ccc(CNCc2ccc3c(c2)OCO3)c(OC)c1OC	?	-1	-2%	nt	-31%	0.79µM*
COc1ccc(Nc2nc(N3CCOCC3)nc(N3CCOCC3)n2)c(OC)c1	17%	3	-3%[2.29 µM]	nt	-31%	-35%
CCC1CCCCN1S(=O)(=O)c1ccc(C(=O)Nc2nnc(-c3ccccc3Cl)o2)cc1 (centres undefined)	46%	-28	44%	-17%	7%	-18%
Cc1ccc(-c2cn3nc(N4CCCC(C(=O)NCc5ccccc5F)C4)sc3n2)cc1 (centres undefined)	19%	nt	nt	nt	4%	-13%
Nc1ccc(C(=O)N(CCO)CCO)cc1	24%	-5	4%	-1%	-24%	-9%
Cc1ccc(NS(=O)(=O)c2cc([N+](=O)[O-])ccc2NNC(=S)Nc2cccc(Cl)c2)c(C)c1	?	-67*	25µM*	?	20µM*	?
CN1C(=O)C(=O)/C(=C(/O)c2ccccc2)C1c1ccccc1 (centres undefined)	21%	2	0%	nt	-4%	-22%
Cc1cc2ncn(-c3ncccc3[N+](=O)[O-])c2cc1C	-2%	-14	nt	nt	89µM*	?
CC(=O)OCC(NC(=O)C(COCc1ccccc1)NC(=O)OC(C)(C)C)C1OC(n2ccc(=O)[nH]c2=O)C(OC(C)=O)C1OC(C)=O (centres undefined)	3%	nt	nt	nt	nt	-14%
COc1ccc(C(=O)c2oc3ccccc3c2NC(=O)COc2ccccc2)cc1	46%	nt	nt	nt	9%	-12%
OC1CN=C2CCCc3c2n(c2ccc(Cl)cc32)C1 (centres undefined)	24%	-7	nt	?	-37%	-31%
COc1ccc(Cl)cc1-c1n[nH]c(=S)n1C	22%	-15	nt	3%	24%	6.3µM*
Cc1cc(C)cc(-n2nnc(-c3nc(-c4ccc5c(c4)OCO5)no3)c2C)c1	8%	nt	nt	nt	5%	-7%
CCOC(=O)c1c(C)oc2nc(C)nc(NCCCN3CCN(c4ccccc4OC)CC3)c12	-1%	nt	nt	nt	-2%[57.1 µM]	-35%
SMILES	HP1b binding inh	PI5P4Ka inh	L3MBTL1 block	KDM4E inh	BAZ2B inh	JMJD2A Tudor inh
Cc1ccc([N+](=O)[O-])c(OCCCN2CCC(Cc3ccccc3)CC2)c1	?	-1	nt	nt	nt	20µM*
CC1CCCN(C(=O)C2CCN(S(=O)(=O)c3ccccc3)CC2)C1 (centres undefined)	28%	-3	7%	nt	nt	-12%
COc1ccc(N(CC(=O)NCCSCc2ccco2)S(=O)(=O)c2ccccc2)cc1	-14%	0	-19%	-15%	-34%	-34%
COC(=O)C1=C[C@@H](C(=O)OC)C2C3=C(C(=O)[C@@]2(C)NC(=O)c2ccccc2)[C@H](c2ccccc2)n2c(=O)n(-c4ccccc4)c(=O)n2[C@@H]3C1 (some centres undefined)	8%	nt	nt	nt	nt	-31%
O=C(/C=C\c1ccc(-c2cccc([N+](=O)[O-])c2)o1)N1CCOCC1	3%	0	-14%	16µM*	?	-31%
CCN(CC)c1ccc(/C=N/N2CCN(Cc3ccccc3)CC2)cc1	?	10	nt	?	14µM*	22µM*
COc1cccc(CN2CCN(C(=O)c3ccco3)CC2)c1	?	1	-1%	nt	28µM*	28µM*
Cc1ccc(C)c(Nc2c([N+](=O)[O-])cc(C(=O)N3CC(=O)Nc4ccccc43)cc2[N+](=O)[O-])c1	?	3	-29%	-4%	25µM*	?
COc1ccc(NC2CCCCC2NS(=O)(=O)c2ccc(C)cc2)cc1 (centres undefined)	?	-2	nt	nt	50µM*	?
COc1ccc(CC(=O)NCc2n[nH]c(=S)n2C)cc1	32%	1	-9%	-9%	0%	?
Cc1nn2c(=O)cc(COC(=O)c3cccc(NC(=O)c4ccc(F)cc4)c3)nc2s1	23%	nt	nt	nt	1%	-18%
O=C(CSc1oc(-c2ccc(F)cc2)nc1S(=O)(=O)c1ccccc1)NC1CCCCC1	18%	nt	nt	nt	3%	-16%
CC(=O)Nc1sc2c(c1CN1CCN(c3ccc(F)cc3)CC1)CCCC2	-36%	2	nt	-1%	50µM*	?
COc1cc(/C=N/NC(=O)/C(=C/c2ccccc2)CCO)ccc1O	19%	1	0%	10%	-3%	-11%
CCc1ccc(NC(=O)C2CC=CCC2C(=O)O)cc1 (centres undefined)	34%	0	0%	3%	-5%	-8%
CC(/C=N/n1c(-c2ccc(Cl)cc2)n[nH]c1=S)=C\c1ccco1	5%	?	-15%	-4%	2%	?
Cc1ccc(S(=O)(=O)/N=C2\C=C(Nc3cccc(C(=O)O)c3)C(=O)c3ccccc32)c(C)c1	?	-22	nt	nt	8.9µM*	28µM*
CCCSc1nnc(CSc2nc(C)cc(C)n2)n1C	1%	-10	1%	-2%	0%	56µM*
CC1CCCC=CC2CC(OC(=O)CN(C)C)CC2C(O)C=CC(=O)O1 (centres undefined)	37%	-3	nt	nt	nt	-12%
CCOc1ccc(-n2cc(C(=O)NC(C)C)c3cc(OC)c(OC)cc3c2=O)cc1	-12%	-10	-1%	1%	0%	20µM*
